High-throughput results deposited in PubChem by National Center for Advancing Translational Sciences (NCATS).
Rows were chosen to be rich in hits. Some 13% of all compounds tested hit in one or more screens of this group.
HCMV inh: blocks human cytomegalovirus replication. AID 1259415. HFF cells, HCMV-luciferase reporter, 72 h; hits give low values. activity change, negative = inhibition, % at 57.5 µM. 4.5% of 410,000 active; in the data active = activity change below about -60%; inconclusive = no clear call, values can overlap the other calls; inactive = above about -39%
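Screen run at 2 compound doses on HFFs infected with reporter HCMV, MOI 1 PFU/cell. Luciferase activity from cell lysates at 72 h post infection gave inhibition relative to buffer-only and Salinomycin wells.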
Pf growth 96h: P. falciparum growth inhibition at 96 hour, primary screen for plastid delayed-death inhibitors; P. falciparum luciferase reporter growth, 96 h; Potency, µM (titrated, usually from 28.7 µM), actives largely listed as inhibitors; 6.9% of 320,000 active; AID 504834
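Compounds incubated with erythrocytes infected by luciferase-expressing P. falciparum (2% hematocrit, 0.05% parasitemia final) for 96 hours, 37 C in 5% CO2. Growth inhibition scored as decreased luciferase luminescence.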
Pf growth 48h: inhibits P. falciparum growth in the first generation, 48 h; P. falciparum luciferase growth in erythrocytes, 48 h; Potency, µM (doses to about 28.7 µM), actives largely listed as inhibitors; 5.9% of 310,000 active; AID 504832
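Compounds are pin-transferred into medium, infected erythrocytes (2% hematocrit, 0.1% parasitemia final) are added, and plates sit one parasite generation at 37 C in 5% CO2. Detection reagent is then added and luminescence measured.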
HCV inh: blocks hepatitis C virus; Potency, µM (top dose mostly 41.8 µM), most hits filed as inhibitors; 3.4% of 340,000 active; Huh7.5.1 HCVcc-Cre infection, luciferase reporter, 44 h
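HCVcc-Cre virus at an moi near 0.5 was added right after compound to cells cultured 4 h from seeding (1,000 cells/well). Luciferase activity was determined 44 h later, 15 min after substrate addition at RT.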
Each line names hits and unclear results; the compound was inactive in the other large screens. Unless noted, calls follow the shape of the dose curve; as a rule, active = well fitted inhibition curve with a large enough effect; inconclusive = small, poorly fitted or top-dose-only effect, or another doubt; inactive = no such curve, though single readings can be large or run the other way.

COc1ccc(NC(=O)c2cccc(N3C(=O)C4C5C=CC(C5)C4C3=O)c2)cc1Cl (configuration not stated)	Pf growth 48h inconclusive, HCV inh 10µM
O=C1/C(=C/c2ccc(O)c([N+](=O)[O-])c2)SC(=S)N1Cc1ccccc1	HCMV inh -60.9, Pf growth 96h inconclusive
CCOc1ccccc1NC(=O)C(OC(=O)c1ccccc1NS(=O)(=O)c1cccs1)c1ccccc1 (configuration not stated)	HCMV inh inconclusive, Pf growth 96h inconclusive, Pf growth 48h inconclusive
CC(=NNc1nc2ccccc2o1)c1cc2ccccc2cn1	HCMV inh -99.1, HCV inh inconclusive (no result: Pf growth 96h, Pf growth 48h)
N#Cc1c(NCCCO)nc(-c2ccco2)c2c1CCCC2	Pf growth 96h inconclusive, HCV inh 10µM (no result: Pf growth 48h)
COc1cccc(C2CN(c3ccc(F)cc3F)N=C2c2cccs2)c1OC (configuration not stated)	Pf growth 96h 12µM, Pf growth 48h 5.9µM
CCC(C(=O)NC1CCCCCC1)n1nc(C)c2c(C)n(-c3ccccc3)nc2c1=O (configuration not stated)	Pf growth 96h 10µM, Pf growth 48h inconclusive, HCV inh inconclusive
Cc1c(NC(=O)c2ccc(OC(C)C)cc2)cccc1-c1nc2ncccc2o1	none (no result: Pf growth 96h, Pf growth 48h, HCV inh)
O=S(=O)(/C=C/c1ccccc1)N1CCN(c2nc(-c3ccccc3)nc3ccccc23)CC1	Pf growth 96h 12µM, Pf growth 48h inconclusive, HCV inh inconclusive
Cc1ccc(-c2c(C(=O)N/N=C/c3ccc(OC(C)C)cc3)nnn2-c2nonc2N)cc1	Pf growth 96h inconclusive, Pf growth 48h 10.4µM
O=C(Cc1cccs1)Nc1ccc(F)c(S(=O)(=O)N2CCOCC2)c1	Pf growth 96h 6.6µM, Pf growth 48h inconclusive, HCV inh inconclusive
COc1ccc(/C=C/c2cc[n+](C(=O)Cc3ccccc3)cc2)cc1	HCMV inh -108, Pf growth 96h inconclusive, Pf growth 48h inconclusive
COc1ccc(C2CC(=O)OC3=C2C(=O)CC(C)(C)C3)c(OC)c1 (configuration not stated)	Pf growth 96h inconclusive, Pf growth 48h 10µM
Cc1cccc(Cn2c(Sc3nc(C)cs3)nc3c2c(=O)[nH]c(=O)n3C)c1	Pf growth 96h 1.65µM, HCV inh inconclusive
O=c1[nH]c(/C(Cl)=C/c2c(F)cccc2Cl)nc2cc(Cl)ccc12	none
COC(=O)c1ccccc1NC(=O)CCCn1nc(C)c2c(C)n(-c3ccccc3)nc2c1=O	HCMV inh inconclusive, Pf growth 96h 15µM, Pf growth 48h inconclusive
C[C@H](CO)N1C[C@H](C)[C@@H](CN(C)Cc2ccc(Oc3ccccc3)cc2)Oc2c(NC(=O)C3CC3)cccc2C1=O	HCV inh 15.8µM (no result: Pf growth 96h, Pf growth 48h)
O=C(CSc1nnc(CNC(=O)c2cccc(F)c2)n1-c1ccccc1)Nc1ccccc1F	none (no result: Pf growth 96h, Pf growth 48h, HCV inh)
COc1cccc2cc(C(=O)NCc3ccco3)c(=O)oc12	HCMV inh inconclusive
COc1ccc(NC(=O)C2CCCN2S(=O)(=O)c2ccc(C)cc2)cc1 (configuration not stated)	Pf growth 96h inconclusive (no result: Pf growth 48h)
Cc1ccccc1OCC(=O)N/N=C/c1ccc2c(c1)OCCO2	Pf growth 96h 2.6µM
CC(=O)Nc1ccccc1-c1nc2ccccc2n(CC(=O)c2ccc(Br)cc2)c1=O	none (no result: Pf growth 96h, Pf growth 48h, HCV inh)
CN(C)C(=O)CSc1cnc2ccccc2n1	none
O=C(CN1C(=O)c2ccccc2C1=O)NC1CCS(=O)(=O)C1 (configuration not stated)	none (no result: Pf growth 96h, Pf growth 48h, HCV inh)
Cc1ccccc1NC(=O)c1cccc(N2C(=O)C3C4CCC(C4)C3C2=O)c1 (configuration not stated)	none (no result: Pf growth 96h)
CC(C)c1ccccc1NC(=O)COC(=O)c1cc([N+](=O)[O-])ccc1N1CCOCC1	Pf growth 96h inconclusive, Pf growth 48h inconclusive, HCV inh inconclusive
S=C(NN=Cc1ccc2c(c1)OCO2)NN=Cc1ccc2c(c1)OCO2	none (no result: Pf growth 96h, Pf growth 48h)
Nc1nc2n(n1)C(c1ccccc1Cl)CC(c1ccc(F)cc1)N2 (configuration not stated)	Pf growth 96h 1.7µM (no result: Pf growth 48h)
O=C(NCCCn1ccnc1)Nc1ccc(Cl)cc1	none
N#Cc1ccc(C23CC4(C2)[C@H](CN(Cc2ccc(-c5ccccc5)cc2)[C@@H]4c2ccccc2)C3c2ccccc2)cc1 (some centres not stated)	Pf growth 96h inconclusive
CC1CN=C(c2ccc(Cl)cc2)c2c3ccc(C(F)(F)F)cc3nn21 (configuration not stated)	none (no result: Pf growth 96h, Pf growth 48h, HCV inh)
